We go through eleven compounds from PubChem BioAssay (EPA / NIEHS).

Read-out in test [1]: Interleukin-1 alpha (IL1a), IL1A (gene 3552)
The test can be described thus: BSK_IMphg_IL1a: BioMAP Diversity Plus: IMphg Assay for Interleukin-1 alpha (IL1a) Biomarker Activity (AID 2284290). Conditions: primary human endothelial cells with macrophages. In outline: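 IL-1α is quantified by ELISA at 24 h in the endothelial/macrophage IMphg co-culture, with gain of signal fitted relative to DMSO. Parallel SRB total-protein staining flags overt toxicity.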

Read-out in test [2]: E-selectin (Homo sapiens) (UniProt P16581)
The test can be described thus: BSK_IMphg_ESelectin: BioMAP Diversity Plus: IMphg Assay for Eselectin Biomarker Activity (AID 2284291). Conditions: primary human endothelial cells with macrophages. In outline: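 Analysed against DMSO baseline in the positive fitting direction, this endpoint is an ELISA read of E-selectin. It comes from human venular endothelial cells co-cultured with macrophages, sampled 24 h post-dose.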

Test [3] in a line: BSK_IMphg_SRB: Viability Assessment in the BioMAP Diversity Plus: IMphg Assay (AID 2284292).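 Further: measured one day after compound addition.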 To be noted: primary human endothelial cells with macrophages. In outline:
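SRB viability endpoint: cultures of human endothelial cells plus macrophages fixed with 10% TCA, stained with 0.1% SRB, read at 560 nm 24 h post-dosing. Only gain-of-signal fitted, relative to DMSO.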

Read-out in test [4]: Macrophage colony-stimulating factor (MCSF), CSF1 (gene 1435)
As to the kind of experiment: BSK_IMphg_MCSF: BioMAP Diversity Plus: IMphg Assay for Macrophage colony-stimulating factor (MCSF) Biomarker Activity (AID 2284293). Conditions: primary human endothelial cells with macrophages. In outline:
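M-CSF was measured by ELISA in human venular endothelial cell/macrophage co-cultures dosed for 24 hours. Sulforhodamine B staining of parallel cultures assessed cytotoxicity; data fitted against DMSO baseline.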

Read-out in test [5]: Interleukin-10 (IL10), IL10 (gene 3586)
The test can be described thus: BSK_IMphg_IL10: BioMAP Diversity Plus: IMphg Assay for Interleukin-10 (IL10) Biomarker Activity (AID 2284294). Conditions: primary human endothelial cells with macrophages. In outline:
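IL-10 read by ELISA after 24 h chemical exposure of primary human venular endothelial cell/macrophage cocultures, with DMSO as baseline. Parallel SRB staining (560 nm) gauged overt cytotoxicity.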

Test [6] is described as follows: BSK_IMphg_SRB.Mphg: Macrophage Viability Assessment in the BioMAP Diversity Plus: IMphg Assay (AID 2284295). To be noted: primary human endothelial cells with macrophages. In outline:
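Cytotoxicity read-out: parallel cultures fixed with 10% TCA, stained with 0.1% sulforhodamine B, read at 560 nm. System combines venular endothelium and macrophages; sampled 24 h post-dosing, fitted positively relative to DMSO control.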

Read-out in test [7]: Thrombomodulin, THBD (gene 7056)
The test can be described thus: BSK_LPS_Thrombomodulin: BioMAP Diversity Plus: LPS Assay for Thrombomodulin Biomarker Activity (AID 2284296). Conditions: primary human HUVEC with PBMC. In outline: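 Thrombomodulin on the surface of LPS-activated endothelial/PBMC co-cultures was quantified by ELISA at 24 hours post-dosing, with DMSO as baseline. Parallel SRB total-protein staining flagged overt cytotoxicity.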

Read-out in another test: CD69, CD69 (gene 969)
As to the kind of experiment: BSK_LPS_CD69: BioMAP Diversity Plus: LPS Assay for CD69 Biomarker Activity (AID 2284303). To be noted: primary human HUVEC with PBMC. In outline: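 CD69 surface levels were read by ELISA after 24 h chemical treatment of an LPS-stimulated HUVEC plus PBMC co-culture; positive-direction fit against DMSO vehicle.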

The test system of another test is IYD (gene 389434). As to the kind of experiment: CCTE_GLTED_hIYD: CCTE's human Iodotyrosine Deiodinase (xIYD) Inhibition Assay, Great Lakes Toxicology and Ecology Division (GLTED) Lab (AID 2284317; active means hit-call score of the fitted dose curve at least 0.9, where 1 is the maximum). On the procedure:
CCTE_GLTED_hIYD is a cell-free, single-readout assay that uses human iodotyrosine deiodinase (hIYD) enzyme produced with baculovirus-insect cell system. The assay is based on iodide release measured by the Sandell-Kolthoff method and is run in 96-well plate format with assay plates run in triplicate (n=3) with measurements taken at 3 hours after chemical dosing. Platewise-normalization was used based on positive control (3-Nitro-L-tyrosine, MNT) and negative/solvent controls (DMSO, NaOH).CCTE_GLTED_hIYD is the assay component measured from the CCTE_GLTED_hIYD assay. It measures substrate involved in regulation of catalytic activity using spectrophotometry. The assay measures the deiodination activity of human IYD on the substrate monoiodotyrosine (MIT). After 3h incubation of substrate, enzyme, and test chemical, the components are applied to a 96-well Dowex column. Free iodide is not retained by the column and is separated from interfering assay components. The free iodide is measured by the Sandell-Kolthoff reaction in which the rate of reduction of cerium (Ce+4 to Ce+3) by arsenic (As+3 to As+5) is increased by the presence of iodide. This is observed as the loss of yellow color in the reaction and the quantified by the change in absorbance at 420 nm. The change in reaction rate is proportional to the amount of iodide present.Data from the assay component CCTE_GLTED_hIYD was analyzed at the assay endpoint CCTE_GLTED_hIYD in the positive analysis fitting direction relative to DMSO as the negative control and baseline of activity. Using a type of enzyme reporter, loss-of-signal activity can be used to understand iodotyrosine deiodinase activity. To generalize the intended target to other relatable targets, this assay endpoint is annotated to the 'dehalogenase' intended target family, where the subfamily is 'iodotyrosine deiodinase'.
Human thyroxine binding globulin (TBG) assay, developed at Great Lakes Toxicology and Ecology Division (GLTED) within the EPA's Center for Computational Toxicology and Exposure (CCTE), is designed to test the chemicals' ability to displace T4 from the TBG protein. The method used was largely based on Montano et al. (2012). This work describes the utilization of ANSA fluorescence when bound to the protein to approximate binding affinity of chemicals through a reduction of fluorescence when ANSA is displaced. This assay was conducted in 96-well plates with an incubation at 4C for 2 hours in a final volume of 200 uL. Final assay conditions included 0.0625 uM TBG, 0.6 uM ANSA, and 0.5% DMSO in 0.1 M phosphate buffer, pH=7.5.

A short description of test [8]: CCTE_Mundy_HCI_iCellGluta_NOG_NeuriteLength: CCTE's Neurite Outgrowth Assay in iCellGluta cells for Neurite Length, Mundy Lab (AID 2284318; active means hit-call score of the fitted dose curve at least 0.9, where 1 is the maximum). In outline:
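Automated high-content imaging of betaIII-tubulin (Alexa Fluor-488) and Hoechst-stained cells gave neurite length, normalized to the DMSO baseline.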

Several values for one entry are separate records, joined by “and”; a condition that tells them apart may be missing. Identical values can stand only once. Records with an inconclusive call do not appear. Some compounds were tested as several samples or in several runs, with calls that do not always agree. Activity calls are given as the source filed them. How the source made its calls, unless noted: active means hit-call score of the fitted dose curve at least 0.9, where 1 is the maximum; inactive means score below 0.9.

E-selectin (Homo sapiens), sequence (P16581 whole entry, looked up): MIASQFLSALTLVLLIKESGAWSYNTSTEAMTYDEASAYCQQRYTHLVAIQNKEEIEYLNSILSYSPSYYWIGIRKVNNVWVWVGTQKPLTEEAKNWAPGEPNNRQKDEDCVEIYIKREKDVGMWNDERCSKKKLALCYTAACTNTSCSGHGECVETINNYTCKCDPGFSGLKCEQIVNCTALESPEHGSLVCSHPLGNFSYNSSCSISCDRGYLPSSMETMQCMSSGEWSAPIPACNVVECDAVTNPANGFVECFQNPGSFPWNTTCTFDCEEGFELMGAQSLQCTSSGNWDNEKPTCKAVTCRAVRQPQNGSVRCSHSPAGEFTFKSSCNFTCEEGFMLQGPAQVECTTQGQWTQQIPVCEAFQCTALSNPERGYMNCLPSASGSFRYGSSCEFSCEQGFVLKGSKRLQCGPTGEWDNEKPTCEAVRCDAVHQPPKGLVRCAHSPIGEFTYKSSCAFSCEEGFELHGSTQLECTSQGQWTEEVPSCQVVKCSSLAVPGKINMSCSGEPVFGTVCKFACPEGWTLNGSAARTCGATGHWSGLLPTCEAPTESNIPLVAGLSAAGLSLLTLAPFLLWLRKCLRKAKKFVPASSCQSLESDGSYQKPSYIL

For orientation: AC50 means the concentration giving half of the maximal activity seen. In the case of `CNS(=O)(=O)C(F)(F)C(F)(F)C(F)(F)C(F)(F)C(F)(F)C(F)(F)C(F)(F)C(F)(F)F`, the concentration at half-maximal activity (AC50) in test [1] is 6.58 µM (active) and 9.9 µM (active); in test [2], 5.55 µM (active) and 8.07 µM (active); in test [5], 17.9 µM (active). Further, the outcome in test [3] is “inactive”; in [4], “inactive”; in [5], “inactive”; in [6], “inactive”; in [7], “inactive”; in the test with CD69, CD69 (gene 969), “inactive”.

For the compound `FC(F)(F)C(F)(F)C(F)(F)C(F)(F)C(F)(F)C(F)(F)C(F)(F)CCI`, the result in [2], in [3], in [4], in test [5], in test [6] and in [7] was inactive. Moreover, in the test with CD69, CD69 (gene 969), the outcome was inactive.

Turning to `O=C(O)CCC(F)(F)C(F)(F)C(F)(F)C(F)(F)C(F)(F)C(F)(F)C(F)(F)F`, the AC50 in test [2] is 2.27 µM (active) and 1.87 µM (active); in test [5], 3.33 µM (active); in test [6] it was 4.29 µM (active); in the test on IYD (gene 389434) it was 160 µM (active). Moreover, the outcome was “inactive” in [3]; “inactive” in test [4]; “inactive” in [6]; “inactive” in [7]; “inactive” with CD69, CD69 (gene 969); “inactive” in [8].

As for `NC(=O)C(F)(F)C(F)(F)C(F)(F)C(F)(F)C(N)=O`, the outcome in test [2], in [3], in test [4], in [5], in test [6] and in test [7] was inactive. Further, the outcome is “inactive” in the test with CD69, CD69 (gene 969) and “inactive” in test [8]. For the same compound, the concentration at half-maximal activity (AC50) in test [7] is 0.598 µM (active).

In the case of `O=C(O)C(F)(F)C(F)(F)C(F)(F)OC(F)(C(F)(F)F)C(F)(F)F`, the outcome in test [1], in [2], in test [3], in [4], in test [5] and in test [6] was inactive. Also, the outcome in test [7] was “inactive”; in the test with CD69, CD69 (gene 969), “inactive”.

Take `O=S(=O)(O)CCC(F)(F)C(F)(F)C(F)(F)C(F)(F)C(F)(F)C(F)(F)C(F)(F)C(F)(F)F`: the AC50 was 21.3 µM (active) in [2], 30 µM (active) in test [5] and 8.71 µM (active) in [7]. Also, the outcome is “inactive” in [2]; “inactive” in test [3]; “inactive” in test [4]; “inactive” in [6]; “inactive” in [7]; “inactive” in the test with CD69, CD69 (gene 969).

As to `O=C(O)C(F)(F)C(F)(F)C(F)(F)C(=O)O`, the result in test [2], in test [3], in test [4], in test [5], in test [6] and in test [7] was inactive. Besides, the result with CD69, CD69 (gene 969) was inactive.

For `OCC(F)(F)C(F)(F)C(F)(F)CO`, the outcome in [1], in [2], in test [3], in test [4], in [5] and in [6] was inactive. The outcome is “inactive” in test [7] and “inactive” in the test with CD69, CD69 (gene 969).

Regarding `NS(=O)(=O)C(F)(F)C(F)(F)C(F)(F)C(F)(F)C(F)(F)C(F)(F)F`, the half-maximal activity concentration (AC50) in test [2] was 30 µM (active) and 21.3 µM (active); in test [4], 4.34 µM (active); in test [5], 28.1 µM (active) and 22.7 µM (active); in the test with CD69, CD69 (gene 969), 26 µM (active) and 22.3 µM (active). For the same compound, the outcome in test [3], in test [4], in test [6] and in test [7] was inactive.

With `NCC(F)(F)C(F)(F)C(F)(F)C(F)(F)C(F)(F)C(F)(F)F`, the result in test [2], in [3], in test [4], in test [5], in [6] and in test [7] was inactive. Moreover, the result with CD69, CD69 (gene 969) was inactive.

For the compound `COC(F)(C(F)F)C(F)(F)F` (centres undefined), the result in test [2], in test [3], in test [4], in test [5], in test [6] and in test [7] was inactive. Also, the result with CD69, CD69 (gene 969) was inactive.
